Only some compounds are listed: those with a hit (about 4.8% of all), similar ones and a draw of the others.
DRD3 agonist: agonists of human D3 dopamine receptor; P35462; 410,000 tested, 0.58% active; max activation, %; D3R DiscoveRx beta-arrestin cells, luminescence, 90 min; in the data active means max activation above about 30%
Target sequence (P35462 whole entry, looked up): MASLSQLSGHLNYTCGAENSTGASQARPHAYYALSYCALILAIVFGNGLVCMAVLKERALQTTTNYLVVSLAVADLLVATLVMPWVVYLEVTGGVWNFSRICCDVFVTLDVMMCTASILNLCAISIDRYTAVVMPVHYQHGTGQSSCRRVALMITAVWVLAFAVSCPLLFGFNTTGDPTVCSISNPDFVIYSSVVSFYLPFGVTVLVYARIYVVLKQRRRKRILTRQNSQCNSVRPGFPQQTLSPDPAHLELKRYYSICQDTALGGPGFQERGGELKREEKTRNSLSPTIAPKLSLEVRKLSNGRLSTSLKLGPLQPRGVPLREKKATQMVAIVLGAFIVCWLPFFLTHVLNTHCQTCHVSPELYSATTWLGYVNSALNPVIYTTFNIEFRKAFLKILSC
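Cells at 1500/well, incubated overnight, then treated with pinned compounds (dopamine as control) for 90 min at 37 degrees C. DiscoveRx reagent added for 30 - 60 minutes at room temperature; luminescence read.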
S2 tox: cell viability loss in ATXN counter-screen; S2 cells (HEK-293 line with an ATXN2-luciferase reporter) viability, CellTiter-Fluor protease fluorescence, 24 h; Potency, µM (titrated, usually from 56.7 µM), actives largely listed as cytotoxic; 400,000 tested, 0.49% active; further: nearly all actives have a fitted effect of over 40% in size
DRD3 antagonist: D3 dopamine receptor (human) antagonism. P35462. D3R cells, DiscoveRx beta-arrestin luminescence, antagonist mode; stronger effect = lower value. max response, negative = inhibition, %. 360,000 tested, 2.5% active; in the data active means max response below about -50%; inconclusive means no clear call, values can overlap the other calls
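Cells plated overnight at 1500 cells/well, then exposed to library compounds with dopamine controls for 90 minutes at 37 degrees C. DiscoveRx reagent added for 30–60 minutes at room temperature; luminescence read, quantitative HTS format.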
ATXN2 expr inh: inhibitors of ATXN2 expression; Potency, µM (titrated, usually from 57 µM), actives largely listed as inhibitors; AID 1745845; 360,000 tested, 0.72% active; HEK-293 ATXN2-luciferase reporter, luminescence, 24 h; further: nearly all actives have a fitted effect of over 55% in size
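qHTS (up to 57 uM final) was run with 24 h compound exposure of reporter cells at 37 °C. Each well was multiplexed: SteadyGlo luminescence measured ATXN2-luciferase expression after a fluorogenic Gly-Phe-AFC viability readout (25 uM final).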
TGFb inhibitor: inhibitors of TGF-b signaling. HepG2 CAGA-GFP TGF-b/SMAD3 reporter, GFP fluorescence, 18 h; TGF-beta stimulated, 500 pg/mL final. Potency, µM (series often up to 46.1 µM), most hits filed as inhibitors. 410,000 tested, 1.2% active. AID 588855; further: nearly all actives have a fitted effect of over 65% in size
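Read-out: total well GFP (ex488/em500-530) summed from mean per-cell fluorescence. Cells: HEPG2 CAGA-GFP, 1% FBS DMEM, 18 h at 37 degrees C with 500 pg/mL final TGF-beta. Unstimulated wells served as the full-inhibition control; stimulated DMSO wells = 0%.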
HepG2 viability: kills HepG2 cells in TGF-b inhibitor counter-screen; Potency, µM (titrated, usually from 46.1 µM), usual class: cytotoxic; HepG2 CAGA-GFP viability, ATP luminescence, 18 h; 410,000 tested, 0.76% active
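HepG2 CAGA-GFP cells (1000/well, DMEM with 1% FBS) received compound, then TGF-beta at 500 pg/mL final, and were incubated 18 hours at 37 degrees C. Viability was read by CellTiter-Glo luminescence. Media-only wells were set as complete cell-killing and DMSO as no toxicity.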
Of the large screens only hits and unclear results are named; the others gave an inactive call. Unless noted, the call rests on the fitted dose curve; in most records, active means well fitted curve in the direction sought with a large enough effect; inconclusive means small, poorly fitted or top-dose-only effect, or another doubt; inactive means no such curve, though single readings can be large; an effect the other way counts as inactive or inconclusive.

COc1ccc(NC(=O)c2cc(S(=O)(=O)N3CCCC3)c[nH]2)cc1	TGFb inhibitor inconclusive, HepG2 viability 2.5µM
Cc1ccccc1NC(=S)NCCC(c1ccccc1)c1ccccc1	DRD3 antagonist -60, ATXN2 expr inh inconclusive, TGFb inhibitor inconclusive
Cc1ccc(OC(=O)c2cc(-c3ccc4c(c3)OCCO4)on2)c(C)c1	none (no result: S2 tox, DRD3 antagonist, ATXN2 expr inh)
Cc1ccc(S(=O)(=O)NCC(c2ccc(N(C)C)cc2)N2CCc3ccccc32)cc1C (configuration not stated)	none (no result: DRD3 antagonist)
O=C(C1CCN(S(=O)(=O)c2cccc3nsnc23)CC1)N1CCn2c1nc1ccccc12	DRD3 antagonist -101.1
COCC(C)n1c(C)cc(C(=O)COC(=O)c2cccn2C)c1C (configuration not stated)	ATXN2 expr inh 18µM
CC(C)OC(=O)OCOP(=O)(CO[C@H](C)Cn1cnc2c(N)ncnc21)OCOC(=O)OC(C)C	ATXN2 expr inh inconclusive (no result: DRD3 antagonist, TGFb inhibitor, HepG2 viability)
C[C@]1(CO)CN(c2cc(C(=O)Nc3ccc4c(c3)-c3c(c(C(N)=O)nn3-c3ccc(F)cc3)CC4)c(Cl)cn2)C[C@@]1(C)CO	ATXN2 expr inh 8.6µM (no result: DRD3 agonist, S2 tox, DRD3 antagonist, TGFb inhibitor, HepG2 viability)
CCOC(=O)Nc1sc2c(c1C#N)CCC(C)C2 (configuration not stated)	none
O=C(NCC(c1ccco1)N1CCN(c2ccccc2)CC1)C(=O)NC1CCCCC1 (configuration not stated)	DRD3 agonist 36.7, S2 tox inconclusive
N#C/C(=C1/SC[C@@H](c2ccc(Cl)cc2Cl)S1)n1ccnc1	ATXN2 expr inh inconclusive (no result: DRD3 antagonist, TGFb inhibitor, HepG2 viability)
COc1cccc(N2CCN(c3nc(-c4ccccc4C)cc(=O)[nH]3)CC2)c1	ATXN2 expr inh 0.71µM, TGFb inhibitor inconclusive
CC(C)Oc1ccc(CNC(=O)Cn2ncn3nc(-c4cccs4)cc3c2=O)cc1	none (no result: DRD3 antagonist)
C[C@H](CO)N1C[C@H](C)[C@@H](CN(C)C(=O)NC2CCCCC2)Oc2c(NS(=O)(=O)c3ccc(F)cc3)cccc2C1=O	DRD3 agonist 31
O=C1CCc2cc(-c3csc(-c4ccc(O)cc4)n3)ccc2N1	none (no result: DRD3 agonist, S2 tox, DRD3 antagonist, ATXN2 expr inh)
CCOC(=O)C1CCCN(S(=O)(=O)c2cc(-c3onc(C)c3C)ccc2OC)C1 (configuration not stated)	none (no result: S2 tox, DRD3 antagonist, ATXN2 expr inh)
COc1cccc(C(=O)N/N=C(/c2ccccc2)c2ccccn2)c1	S2 tox 10µM, ATXN2 expr inh 4µM, TGFb inhibitor inconclusive
C[C@H](CO)N1C[C@H](C)[C@@H](CN(C)Cc2ccncc2)Oc2c(NC(=O)C3CC3)cccc2C1=O	TGFb inhibitor inconclusive
CN(C)c1ccc(-c2ccnc3c2CC(C)(C(=O)Nc2ccc(F)c(Cl)c2)O3)cc1 (configuration not stated)	DRD3 agonist 69, TGFb inhibitor inconclusive
CCCCCC(C)NC(=S)NC(=O)c1cc(S(=O)(=O)N2CCOCC2)ccc1C (configuration not stated)	TGFb inhibitor 11µM
CCOc1ccc(N(C)C(CNS(=O)(=O)c2ccccc2)c2ccccc2)cc1 (configuration not stated)	ATXN2 expr inh inconclusive, TGFb inhibitor inconclusive (no result: DRD3 antagonist)
CCCn1nc([N+](=O)[O-])c(C(C#N)c2nc3ccccc3o2)c(Cl)c1=O (configuration not stated)	DRD3 antagonist -61, TGFb inhibitor inconclusive
CCCCCCCCCCCCCCCCCCOP(=O)([O-])OC1CC[N+](C)(C)CC1	none (no result: DRD3 antagonist, ATXN2 expr inh, TGFb inhibitor, HepG2 viability)
O=C(NC(=S)Nc1cccc(O)c1)c1cncc(Br)c1	none
Cc1cc(C)cc(OCc2cc(=O)n3cc(C)sc3n2)c1	none (no result: DRD3 antagonist)
CCC[C@@H](CN1CCC[C@H]1CN1C(N)=NC[C@@H]1Cc1ccccc1)N1C[C@@H](Cc2ccccc2)N(CCCC2CCCC2)C1=N	DRD3 antagonist -64
Cc1c2ccccc2nc2c(F)c(NCCO)c(F)c(F)c12	none
COc1ccc(/C=C/c2cc(-c3ccc(C)cc3)o[n+]2C)cc1	S2 tox inconclusive, ATXN2 expr inh inconclusive, TGFb inhibitor 10µM
Cc1cc(C)n(/N=C/c2ccccc2O)c(=O)c1	none
O=S1(=O)C=C(Sc2nc3cc(Cl)ccc3o2)c2ccccc21	DRD3 antagonist -77, ATXN2 expr inh inconclusive (no result: S2 tox)
COc1ccc(CN2CCc3ccccc3C2)c(OC)c1	DRD3 antagonist -65
O=C(O)CC(C(=O)OC1CCCCC1)N1CCOCC1 (configuration not stated)	DRD3 antagonist -92
COC(=O)Cc1c(C)c2ccc(O)c(CN3CCCC(C)C3)c2oc1=O (configuration not stated)	DRD3 antagonist -54
O=C(NCCCN1CCCCCC1)c1ccc2c(c1)sc1nc(-c3ccccc3)cn12	TGFb inhibitor inconclusive, HepG2 viability 16µM (no result: S2 tox, DRD3 antagonist, ATXN2 expr inh)
CC(=O)NC(c1ccco1)c1ccc2cccnc2c1O (configuration not stated)	DRD3 antagonist -62, ATXN2 expr inh 10µM, TGFb inhibitor inconclusive
O=C(O)/C=C/C(=O)c1ccc2c(c1)CCc1ccccc1-2	S2 tox 7.1µM, DRD3 antagonist -139, ATXN2 expr inh 5.6µM, TGFb inhibitor inconclusive, HepG2 viability 11µM
OCCC1CN(Cc2ccc3c(c2)CCO3)CCN1Cc1ccc(F)cc1 (configuration not stated)	DRD3 antagonist -59.3
CC(=O)Nc1ccc2c(c1)CCc1ccccc1-2	none
Cc1cc(C)c(NC(=O)C2CCN(c3nc4ccccc4n4cccc34)CC2)c(C)c1	none (no result: S2 tox, DRD3 antagonist, ATXN2 expr inh, TGFb inhibitor)
CCCNC(=O)NC(=O)CN1C(=O)NC(C)(c2ccc3ccccc3c2)C1=O (configuration not stated)	DRD3 agonist 35
COc1ccccc1OCC(=O)NCC1(N(C)C)CCCCC1	none (no result: DRD3 antagonist)
COc1ccccc1NC(=O)C(=O)NCC(c1ccco1)N1CCc2ccccc2C1 (configuration not stated)	none
COCc1c(C(=O)NC2CCCCCC2)cnn1-c1nccc(-c2cc(C)sc2C)n1	none (no result: DRD3 agonist, DRD3 antagonist, ATXN2 expr inh, TGFb inhibitor, HepG2 viability)
Cc1cc(C)c2c(C)c(C(=O)N3CCC(c4nc5ccccc5s4)CC3)oc2c1	TGFb inhibitor inconclusive (no result: DRD3 antagonist)
Cc1c(N=Cc2ccncc2)c(=O)n(-c2ccccc2)n1C	none
COC(=O)c1ccccc1NC(=O)Cn1c(=O)n(CCCC(=O)NCc2ccccc2OC)c(=O)c2ccccc21	none (no result: DRD3 antagonist)

Screens from PubChem BioAssay.
